Assay results published in the supplement of paper PMC6555819.

What was measured:
Assay in all cases: PBM binding z-score (relative to random genomic background probes); higher = stronger binding; sequences stand for … in GC…GCGATTGACAGCGTAGAATGAAGG
[1] = system: FXR:RXRa (NR concentration 270 nM, RXRa partner concentration 90 nM)
How it was run: (§1)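 For binding z-scores, the reference was random background probes on custom Agilent 4×180K protein-binding microarrays. These arrays were incubated 1 h with ligand-free nuclear receptor dimers in PBS pH 7.4, 2% milk, 0.02% Triton X-100, 1 mM DTT, 0.2 mg/mL BSA and 0.4 mg/ml salmon testes DNA. Fluorescence was scanned after antibody detection of each partner (one per run) and regression-normalized.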

[2] = system: LXRa:RXRa (NR concentration 270 nM, RXRa partner concentration 90 nM)
How it was run: as §1

[3] = system: LXRa homodimer (NR concentration 270 nM)
How it was run: as §1

[4] = system: LXRb:RXRa (NR concentration 270 nM, RXRa partner concentration 90 nM)
How it was run: as §1

[5] = system: LXRb homodimer (NR concentration 270 nM)
How it was run: as §1

[6] = system: PPARa:RXRa (NR concentration 270 nM, RXRa partner concentration 90 nM)
How it was run: as §1

[7] = system: PPARg:RXRa (NR concentration 180 nM, RXRa partner concentration 90 nM)
How it was run: as §1

[8] = system: PPARg:RXRa 270nM:90nM, anti-RXR (NR concentration 270 nM, RXRa partner concentration 90 nM)
How it was run: as §1

[9] = system: PPARg:RXRa 30nM:10nM, anti-RXR (NR concentration 30 nM, RXRa partner concentration 10 nM)
How it was run: as §1

[10] = system: PPARg:RXRa 90nM:30nM, anti-RXR (NR concentration 90 nM, RXRa partner concentration 30 nM)
How it was run: as §1

[11] = system: PPARg:RXRa DBDmut IVT, anti-RXR (DBD mutation: RXRa K156A/R161A, NR concentration 270 nM, RXRa partner concentration 90 nM)
How it was run: as §1

[12] = system: PPARg:RXRa IVT, anti-PPARg (NR concentration 270 nM, RXRa partner concentration 90 nM)
How it was run: as §1

[13] = system: PPARg DBDmut:RXRa IVT, anti-PPARg (DBD mutation: PPARg1 K132A/R137A, NR concentration 270 nM, RXRa partner concentration 90 nM)
How it was run: as §1

[14] = system: PPARg DBDmut IVT, anti-PPARg (DBD mutation: PPARg1 K132A/R137A, NR concentration 270 nM)
How it was run: as §1

[15] = system: PPARg homodimer (NR concentration 180 nM)
How it was run: as §1

[16] = system: PXR:RXRa (NR concentration 270 nM, RXRa partner concentration 90 nM)
How it was run: as §1

[17] = system: PXR homodimer (NR concentration 270 nM)
How it was run: as §1

[18] = system: RARa:RXR (NR concentration 270 nM, RXRa partner concentration 90 nM)
How it was run: as §1

[19] = system: RARa homodimer (NR concentration 270 nM)
How it was run: as §1

[20] = system: RARb:RXRa (NR concentration 270 nM, RXRa partner concentration 90 nM)
How it was run: as §1

Row | Sequence | PBM binding z-score [1] | PBM binding z-score [2] | PBM binding z-score [3] | PBM binding z-score [4] | PBM binding z-score [5] | PBM binding z-score [6] | PBM binding z-score [7] | PBM binding z-score [8] | PBM binding z-score [9] | PBM binding z-score [10] | PBM binding z-score [11] | PBM binding z-score [12] | PBM binding z-score [13] | PBM binding z-score [14] | PBM binding z-score [15] | PBM binding z-score [16] | PBM binding z-score [17] | PBM binding z-score [18] | PBM binding z-score [19] | PBM binding z-score [20]
1 | GTACCAAGGTGAATAGGTCGTTTATGAGTAGGCG | 0.975 | 1.13 | 0.161 | 0.811 | -0.198 | 2.44 | 1.62 | 1.79 | 0.597 | 1.5 | 1.82 | 2.43 | 0.986 | 0.34 | 1.17 | 1 | 0.0793 | 1.92 | 0.555 | 2.01
2 | AGAACTAGGGCACGCTGAGTTGATAGCAGAGTAG | -0.159 | -0.0416 | -0.762 | -0.394 | -0.896 | 3.01 | 5.21 | 4.47 | 1.85 | 3.37 | 8.03 | 7.98 | 3.17 | 2.05 | 0.0464 | 0.214 | -0.312 | -0.11 | -0.599 | 1.58
3 | AGAATGAGGTTAGGATCAGGGAAACAGAATACAT | 0.875 | 0.506 | -0.0173 | 1.16 | 0.0197 | 2.19 | 1.11 | 1 | 0.649 | 0.78 | 1.28 | 1.5 | 1.12 | 0.953 | 1.27 | 0.668 | 0.603 | 0.932 | 1.08 | 1.37
4 | TAGCCTACGTCATTGGGCCAGTATAGTACGCATC | -0.593 | -0.86 | -0.485 | -0.66 | -0.257 | -0.37 | 0.495 | -0.589 | -0.293 | -0.205 | -0.24 | 0.164 | -0.121 | -0.0205 | -0.852 | -0.757 | -0.796 | -0.734 | -0.851 | -0.413
5 | CCTTACCGGTCACGAGGTTATAGCACGACGAGCG | 2.69 | 3.04 | 2 | 2 | 0.699 | 2.85 | 2.12 | 2.07 | 0.437 | 1.06 | 1.09 | 2.32 | 0.31 | 0.533 | 2.18 | 1.92 | 0.733 | 2.66 | 1.45 | 3.73
6 | AGTCAAAGTTCAGGACGGGGTAACGTAAAGCACG | 4.41 | 4.06 | 1.34 | 2.69 | 1.48 | 3.58 | 4.9 | 5.07 | 2.19 | 4.12 | 0.312 | 2.3 | 1.25 | 1.24 | 1.87 | 3.66 | 1.28 | 3.45 | 1.36 | 4.13
7 | CTACCAAGGTGAGCAAGGTCGTTGATTACTATTC | 0.474 | 0.615 | -0.2 | 0.949 | -0.778 | 1.59 | 0.312 | 0.556 | -0.319 | -0.252 | 1.33 | 1.62 | -0.318 | -0.00619 | 0.031 | 1.79 | 0.655 | 1.44 | -0.327 | 1.64
